Experimental data: ChEMBL document CHEMBL3988442, “University of Dundee, Small-Polar-MMV Screening Library” (2021)
Screen size: about 48,000 compounds; about 13,000 (27%) showed an effect of 50% or more. Some of the results follow.

Test system: Wolbachia pipientis
Experiment: Anti-Wolbachia Cell-Based Screen
Format: functional
Design: scale not given: in the data most compounds retested in dose-response had high values
Conditions: 5 µM

Compound | Percent Effect [%]
CN(C(=O)NCCCN1CCCC1)C1CCN(c2ccccc2)C1=O (stereo not drawn) | -8.204
c1nc2c(c(NC3CCc4ncnn4C3)n1)CCC2 (stereo not drawn) | -6.936
O=C(CN1CCCc2sccc2C1=O)NC1CCc2nccn2C1 (stereo not drawn) | 7.867
CC(C)(CN1CCCC1)CN1CCC(Cn2cc(C3CC3)nn2)CC1 | 12.62
CNc1cc(-c2cc(OC)c(OC)c(OC)c2)ncn1 | 63.03
CCOC(=O)CN(CC(F)(F)F)C(=O)c1nc(C)n2ccccc12 | -24.45
CS(=O)(=O)CCCN1CCOC2(CCc3ccccc32)C1 (stereo not drawn) | -1.468
CCNC(=O)N1C[C@@H]2OCC(=O)N(CC3CCCCC3)[C@@H]2C1 | -5.369
COCc1nc2c(o1)CN(C(=O)NCc1ccccc1)C2 | 27.3
CC(NC(=O)N(C)Cc1ccncc1)c1nncn1C (stereo not drawn) | 2.48
CCOC(=O)c1nc(COc2ccc(CC(N)=O)cc2)no1 | 100.5
CCn1ncc2c1C(COC)N(C(=O)c1cscn1)CC2.O=C(O)C(F)(F)F (stereo not drawn) | 99.84
CC(C)Cc1noc(CN(C)C2CCCC2)n1 | -3.332
CCN(Cc1nc2c(cnn2C)c(=O)[nH]1)Cc1ccco1 | 83.36
CCSCCC(=O)Nc1ncn(Cc2cccnc2)n1 | -3.764
O=C(c1ccc(Cl)s1)N1CCC2(COc3ncccc3S(=O)(=O)N2)C1 (stereo not drawn) | 106.8
O=C(Cc1ccc2c(c1)OCCO2)NCCc1nnc2n1CCC2 | -0.3257
CCCn1nc2c(cc1=O)CN(CC(=O)Nc1cc(C)no1)CC2 | -28.4
CC(=O)Nc1ncc(-c2ccc(C)cc2)[nH]1 | -15.96
O=C(c1ccc(-n2cnnc2)cc1Cl)N1CCCC(O)(CO)CC1 (stereo not drawn) | 1.549
O=S(=O)(CC1CCOCC1)NCc1ncc(-c2ccccc2)o1 | -9.674
CS(=O)(=O)CCNC(=O)N(Cc1ccoc1)C1CCCCC1 | -12.04
CCc1c(C(=O)N2CCNC(=O)C2)cnn1C(C)(C)C | 104.8

Compound | Percent Effect [%]
CC(=O)N1CCC(C(=O)N(C)[C@@H]2CCC[C@@H](N3CCCC3)[C@@H]2O)CC1 | -16.02
CC(C)N(C)Cc1nnc2n1CCN(S(=O)(=O)C1CC1)CC2.O=C(O)C(F)(F)F | -7.825
Cn1cccc1C(=O)N1CCO[C@@H]2CN(Cc3nccs3)C[C@@H]2C1.O=C(O)C(F)(F)F | 127.2
CC(C)c1nc(O)c2nnn(C[C@@H]3CCCN(Cc4ccsc4)C3)c2n1 | 123.6
CN(C)C(=O)N1CCC2(CCCN(c3ncccn3)C2)C1.O=C(O)C(F)(F)F (stereo not drawn) | 113.7
COc1cccc2c1OCCCN(Cc1c[nH]nc1C(=O)O)C2 | 0.6416
Cc1cnn(CC2CN(CC(=O)Nc3nnc(C)s3)CCO2)c1 (stereo not drawn) | -4.997
Cc1cc(C)c(C(=O)N2CCN(c3ncccc3C#N)CC2)c(=O)[nH]1 | -2.204
CC1CCN(CCCNS(=O)(=O)Cc2ccccc2F)CC1 | -5.574
CN(CCC1CCOCC1)[C@@H]1c2ccccc2C2(CCNCC2)[C@H]1O | -1.046
CCCc1nc(C)cc(N2CCC3(CCC(=O)N(CCOC)C3)CC2)n1 | 0.7545
Cc1cc(F)ccc1S(=O)(=O)N(C)CC(N)=O | -0.8212
Cc1ccc(CN2CC3(CCN(C(=O)C4CC4)CC3)CC2C(=O)O)o1 (stereo not drawn) | -15.03
CC(Nc1ccc(Oc2cccc(C#N)c2)cc1)C(=O)NC1CC1 (stereo not drawn) | 1.244
O=C(O)C(F)(F)F.O=C(O)C(F)(F)F.c1cnn(CCCO[C@@H]2CC[C@H]3[C@H]2OCCN3CC2CCOCC2)c1 | 107.9
CCN(CCCN1CCOCC1)C(=O)c1cnn(CC)c1 | -6.092
CCc1nc(CNC2CCN(c3ccc(OC)cc3)CC2)cs1 | -5.711
CN(C)c1ccc(NC(=O)CN2CCS(=O)(=O)CC2)cn1 | 10.44
O=C(C1CCCO1)N1CCC(n2cc(-c3ccsc3)nn2)CC1 (stereo not drawn) | 2.629
CS(=O)(=O)NCC1CCCN(C(=O)COc2ccc(F)cc2)C1 (stereo not drawn) | -1.733
CCN1C(=O)C2(CCOCC2)c2cc(NC(=O)c3cnoc3C)ccc21 | -1.334
O=C(O)c1ccccc1C1CCN(C2Cc3ccccc3C2)C1 (stereo not drawn) | 0.3893
CC(C)c1nc2n(n1)CC(NCC(=O)N(C)Cc1cccs1)CC2 (stereo not drawn) | -0.7675

Compound | Percent Effect [%]
CCc1ncc2c(n1)CN(Cc1nc(-c3ccccn3)no1)CC2 | 1.522
Cc1ccc(C(=O)N2CCc3ccc(=O)n(CCN(C)C)c3CC2)o1.O=C(O)C(F)(F)F | 107.1
CC(NC(=O)N1CCC(CO)CC1)c1csc2ccccc12 (stereo not drawn) | -26.26
Cc1cccc2c(CCNC(=O)NCCC[S+](C)[O-])c[nH]c12 (stereo not drawn) | 21.8
CCN(C)CC1CCN(c2ncc(Br)cn2)C1 (stereo not drawn) | -2.721
CC(C)N1CC[C@H]2[C@H](C[C@@H](Cn3cncn3)N2c2nccs2)C1.O=C(O)C(F)(F)F.O=C(O)C(F)(F)F | 110.1
Fc1ccc(CN2CCCC(c3nnc(-c4cnccn4)o3)C2)cc1F (stereo not drawn) | -0.1636
Cc1cc(C)c(-n2cccn2)c(CN2CCOCC(CN(C)C)C2)c1 (stereo not drawn) | 9.231
CN(CC(F)(F)F)C(=O)CNC(=O)Cc1ccc(O)cc1Cl | -9.929
Cc1cc(C)n(CC2CCCN2CC(=O)Nc2nncs2)n1 (stereo not drawn) | -0.6534
CCC1CCC(NCCN2CCOCC2)CC1 (stereo not drawn) | -1.764
CC(C)N1CCCn2nc(C(=O)NCCc3ccccn3)cc2C1 | -11.55
O=C(CCc1ccco1)Nc1ncn(CC(=O)N2CCCCCC2)n1 | 1.429
O=S1(=O)CCCN1Cc1coc(-c2cccs2)n1 | 4.552
CS(=O)(=O)N1CCCC(Cc2cncc(-c3ccccc3C(=O)O)n2)C1 (stereo not drawn) | 106.5
CC(C)(C)CC(NC(=O)c1nc(=O)[nH][nH]1)c1ccc(F)cc1 (stereo not drawn) | -5.789
C=C(C)COc1cccc(C(=O)N(CC)Cc2nccn2C)c1 | 0.123
Cc1c(Cl)cccc1OCC(=O)NC1(C#N)CCSC1 (stereo not drawn) | -5.269
c1cc(C2CN(C3CCCC3)C2)n[nH]1 | 154.3
COc1ccc(CN(C)C(=O)CSc2nnc(N)s2)c(OC)c1OC | 2.435
Cc1ccc(C)c2c(C)c(C(=O)NCC[S+](C)[O-])[nH]c12 (stereo not drawn) | 91.32
O=C(CCC(=O)N1CCC(c2noc3cc(F)ccc23)CC1)NC1CC1 | 145.4
